# 12-LOX inh – ALOX12 (human) lipoxygenase inhibition; AID 1671190; hit rate 1.1% among 580,000; Potency, µM (titrated, usually from 108 µM), hits mostly inhibitors; purified 12hLO, xylenol orange hydroperoxide absorbance; P18054
#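 Purified human 12hLO at 150 nM in 25 mM Hepes, 0.01% Triton X-100, pH 7.0, preincubated 15 min at room temperature with compound. Reaction started with 40 uM arachidonic acid, 30 min at room temperature. Hydroperoxide measured by Fe-xylenol orange, 573/405 nm absorbance ratio.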
# VDR inhibitor – blocks the human vitamin D receptor | hit rate 0.93% among 400,000 | P11473 | VDR-SRC2-3 peptide fluorescence polarization, 2 h | Potency, µM, actives largely listed as inhibitors
#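 Signal is fluorescence polarization, reporting how far test compounds block the interaction of VDR with the SRC2-3 coregulator peptide after a 2 h room-temperature incubation.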
# PLK1 PBD inh – inhibitors of human PLK1 polo-box domain binding | P53350 | Plk1 PBD binding of FITC phosphopeptide, fluorescence polarization | Potency, µM, hits mostly inhibitors | hit rate 2.8% among 360,000 | AID 720504; further: series mostly up to about 57 µM; nearly all actives have a fitted effect of over 65% in size
# GCN5L2 inh – blocks human GCN5L2 histone acetyltransferase | GCN5L2 HAT assay, ThioGlo1 CoA-SH fluorescence | hit rate 0.21% among 390,000 | AID 504327 | Q92830 | Potency, µM (highest dose often 58.9 µM), hits mostly inhibitors
# Target sequence (Q92830 whole entry, looked up): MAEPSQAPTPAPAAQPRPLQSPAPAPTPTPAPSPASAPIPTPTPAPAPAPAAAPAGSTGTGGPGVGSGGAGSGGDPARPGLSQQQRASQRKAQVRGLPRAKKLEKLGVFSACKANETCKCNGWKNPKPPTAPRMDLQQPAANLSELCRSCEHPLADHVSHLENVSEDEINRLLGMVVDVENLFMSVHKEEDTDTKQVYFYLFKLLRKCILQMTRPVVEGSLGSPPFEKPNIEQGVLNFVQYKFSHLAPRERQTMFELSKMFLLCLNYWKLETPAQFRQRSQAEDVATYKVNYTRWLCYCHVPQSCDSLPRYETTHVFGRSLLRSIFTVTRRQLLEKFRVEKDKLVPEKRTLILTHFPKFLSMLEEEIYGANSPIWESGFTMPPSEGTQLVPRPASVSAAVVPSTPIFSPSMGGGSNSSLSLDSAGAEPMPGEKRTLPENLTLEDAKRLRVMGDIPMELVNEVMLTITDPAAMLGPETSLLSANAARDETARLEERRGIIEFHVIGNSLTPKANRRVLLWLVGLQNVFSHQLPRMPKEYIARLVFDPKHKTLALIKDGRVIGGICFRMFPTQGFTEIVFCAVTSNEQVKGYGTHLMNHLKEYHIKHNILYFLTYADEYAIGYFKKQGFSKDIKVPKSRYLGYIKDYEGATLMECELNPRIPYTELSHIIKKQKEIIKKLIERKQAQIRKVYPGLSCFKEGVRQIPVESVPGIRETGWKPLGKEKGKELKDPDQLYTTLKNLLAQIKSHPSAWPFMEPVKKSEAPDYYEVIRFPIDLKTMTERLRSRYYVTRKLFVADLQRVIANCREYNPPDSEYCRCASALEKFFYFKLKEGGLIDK
#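 GCN5L2 (20nM final) in 50mM HEPES, 0.1mM EDTA pH 7.5, 0.01% Tween-20 was preincubated 15 min at room temperature with compound, then given ThioGlo1 (50uM), H3(1-25) peptide (75uM) and acetyl-CoA (70uM); CoA-thiol fluorescence (Ex340/Em540) was read at 0 and 20 min.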
# Numbers stand for hits; – = inactive; ? = inconclusive; · = no result given; ! = not confirmed by another sample. Most compounds without a hit are left out; they make up all but 3% or so of the library. The call rests on the fitted dose curve; in most records, active means well fitted curve in the direction sought with a large enough effect; inconclusive means small, poorly fitted or top-dose-only effect, or another doubt; inactive means no such curve, though single readings can be large; an effect the other way counts as inactive or inconclusive.
SMILES,12-LOX inh,VDR inhibitor,PLK1 PBD inh,GCN5L2 inh
C=CCSC1=N/C(=C\c2sccc2C)C(=O)S1,–,–,–,–
CSc1ccccc1C(=O)C1CCCN(C(=O)c2cncs2)C1 (stereo unspecified),–,32µM,13µM,–
CCC(C)N(C(=O)CSc1ccc(NC(C)=O)cc1)C1CCS(=O)(=O)C1 (stereo unspecified),–,–,29.9µM,–
COc1cc(NC(=O)CSc2ncnc3sc4c(c23)CCC(C)C4)c(C(=O)O)cc1OC (stereo unspecified),–,–,16.8µM,–
CCN1CCN(CC(=O)NCc2ccc3[nH]c(-c4ccc(F)cc4)c(C)c3c2)CC1,–,·,·,·
O=C(CCN1C(=O)/C(=C/c2ccc(Cl)cc2)SC1=S)Nc1ccc(C(=O)O)cc1,–,–,30µM,–
O=C(CCC1CCCN(C(=O)C2CCCC2)C1)NCc1ccc(F)c(F)c1 (stereo unspecified),–,–,–,–
C=C/C(C)=C/CC1C(=C)CCC2C(C)(C(=O)O)CCCC12C (stereo unspecified),–,–,19µM,–
Cc1ccccc1Cn1cc(-c2ccncc2)cc1C(=O)N(C)Cc1ccco1,–,·,·,·
CCOC(=O)c1c(-c2ccc(C)cc2)csc1NC(=O)C1CC=CCC1C(=O)O (stereo unspecified),–,?,26.7µM,–
CCN(CC)CCNC(=O)c1cc(-c2ccco2)nc2ccccc12,?,–,?,–
CCC(C)Oc1cc(-c2ccnc(Nc3cccc(Cl)c3)n2)ccn1 (stereo unspecified),–,?,23.8µM,–
N#Cc1ccccc1COc1ccccc1,–,·,·,·
NC(c1ccccc1)c1csc(Nc2cc(Oc3ccccc3)ncn2)n1 (stereo unspecified),35µM,·,–,·
N#CCCn1cc(/C=N/NC(N)=S)c(-c2ccccc2)n1,25µM,–,–,–
O=C(NC1CC1)c1ccc(NC(=O)c2cc(-c3ccco3)nc3ccccc23)cc1,10µM,·,·,·
CC1(C)CC(C)(c2ccc(O)cc2O)N(c2ccc3ccccc3c2)C(=S)N1 (stereo unspecified),18µM,–,–,–
CC(OC(=O)c1ccc(-n2cnnn2)cc1)C(=O)N1CCCc2ccccc21 (stereo unspecified),–,·,·,·
Cc1cccc(NC(=O)CSc2nc3ccccc3o2)c1,–,–,–,–
C=C(C)COc1ccc2c(C)c(CCC(=O)Nc3nccs3)c(=O)oc2c1,–,·,·,·
O=S(=O)(c1ccc(F)cc1)N1CCN(S(=O)(=O)c2cc(F)ccc2F)CC1,?,?,21.2µM,?
CC(C)CC1=NN2C(=N)/C(=C\c3coc4ccccc4c3=O)C(=O)N=C2S1,?,79µM,–,–
CCOC(=O)CSc1nnc(NCC(=O)OC)c(=O)[nH]1,–,39.8µM,?,–
CCOC(=O)c1sc(Nc2ccccc2)nc1C(F)(F)F,40µM,·,·,·
S=C(c1ccc(-c2ccc(Cl)cc2)o1)N1CCCCC1,16µM,–,–,–
SMILES,12-LOX inh,VDR inhibitor,PLK1 PBD inh,GCN5L2 inh
Cc1cc(C)cc(NC(=O)c2ncoc2-c2cccs2)c1,–,·,·,·
Cc1ccc2c(c1)sc(C)[n+]2CCCS(=O)(=O)[O-],?,28.2µM,–,–
Cc1cccc(OCC(=O)N2CCC3(CC2)NC(=O)N(Cc2ccccc2)C3=O)c1,–,·,·,·
CC1CC1C(=O)OCC(=O)Nc1ccccc1Oc1ccccc1 (stereo unspecified),–,–,27µM,–
COC(=O)c1ccc(N2NC(=O)/C(=C/c3cc(OC)c(OC)c(OC)c3)C2=O)cc1,?,70.8µM,8.44µM,–
Cc1oc2cc(OCC(=O)NC(C)c3ccco3)ccc2c(=O)c1Oc1ccccc1 (stereo unspecified),–,·,·,·
CN(C(=O)Cc1cccc2cccnc12)C1CCS(=O)(=O)C1 (stereo unspecified),–,·,·,·
CCCN1C(=O)SC(CC(=O)Nc2ccc(C)cc2)C1=O (stereo unspecified),–,–,–,–
N=C1S/C(=C\c2ccccc2F)C(=O)N1c1ccc(F)cc1,–,–,–,–
Cc1cc(C)c(S(=O)(=O)ON2C(=O)c3ccccc3C2=O)cc1C,?,32µM,5.3µM,–
Cc1ccc2oc(=O)n(CC(=O)O)c2c1,–,–,27µM,–
O=C(O)CC(c1ccncc1)c1c[nH]c2ccccc12 (stereo unspecified),3.55µM,·,·,·
COc1ccc(C(=O)C2CCCN(C(=O)c3cccnc3OC)C2)c(C)c1 (stereo unspecified),–,–,–,–
COc1cc(C2OCC3C(c4ccc(OC5OC(CO)C(O)C(O)C5O)c(OC)c4)OCC23)ccc1O (stereo unspecified),5µM,–,–,–
CCCCc1nc2cc(C(=O)N3CCCCC3COC)ccc2o1 (stereo unspecified),–,–,–,–
CSCC[C@@H]1NC(=O)c2cc(NC(=O)Cn3ccc4ccccc43)ccc2NC1=O,35µM,·,·,·
COCCNCc1ccccc1,–,?,30µM,–
CCCN(CC1CC1)C(=O)C1CCN(C(=O)N2CC3CC(C2)[C@H]2CCCC(=O)N2C3)CC1 (stereo partly specified),–,·,·,·
COC(=O)C1=C(C)N(Cc2ccc(C)cc2)C(=O)/C1=C\c1ccc(O)c(OC)c1,28µM,?,–,–
CCOc1ccccc1Nc1cc(C)nc2nc(C)nn12,5.6µM,–,–,–
CCOC(=O)c1sc(-c2ccc(C)cc2)c(C#N)c1C,–,–,23.8µM,–
C/C(=N\NC(=O)c1ccncc1)c1ccc(N(C)C)cc1,?,–,26.7µM,–
N#Cc1cccc(-c2c(-c3ccccc3)ncn2CCCN2CCC(O)CC2)c1,–,·,·,·
C=CCn1c(SCC(=O)NC2CCCC2)nc2scc(-c3ccco3)c2c1=O,45µM,–,–,–
COC(=O)C1C(=O)C2=C(CC1C)NC(=O)CC2c1cccc(C)c1 (stereo unspecified),–,–,27µM,–
SMILES,12-LOX inh,VDR inhibitor,PLK1 PBD inh,GCN5L2 inh
Clc1cccc(-c2nnc3sc(-c4ccc5c(c4)OCO5)nn23)c1,·,·,·,–
NC(=O)N1CCC2(CC1)NC(=O)N(c1ccccc1)N2,?,–,–,–
Cn1c(SCc2cc(Cl)c3c(c2)OCCO3)nnc1-c1cccnc1,–,·,·,·
Cc1cc(C)n(-c2cc(-c3ccccc3)nc(C)n2)n1,–,–,19µM,–
Cc1cc(N2C(=O)C(O)=C(C(=O)c3ccc(C)o3)C2c2cccc(Cl)c2)no1 (stereo unspecified),45µM,·,–,·
CC(C)NC(=O)Nc1cccc(C(=O)NC(C)c2cccc(Cl)c2)c1 (stereo unspecified),–,·,·,·
CCCCc1ccc(NC(=S)Nc2ccc(Cl)c(S(=O)(=O)N(C)C)c2)cc1,45µM,–,?,–
COc1ccc(OCC(=O)Nc2ccc3c(c2)nc(CCN2CCN(C)CC2)n3C)cc1,–,?,24µM,–
COc1ccc(C(=O)CC2SC(N)=NC2=O)cc1 (stereo unspecified),–,–,–,–
CCc1ccc(C(=O)/C=C/c2cnn(C)c2C)s1,–,–,–,–
ClCCn1c(CCl)nc2ccc(Cl)cc21,10µM,·,–,·
CCn1nc(C(=O)OCC(=O)c2ccc3c(c2)OCCO3)c2ccccc2c1=O,–,?,21.2µM,–
S=C(NCCSCc1ccc(Cl)cc1)Nc1ccccc1,45µM,–,–,–
CC(=O)c1sc(NC(C)C)c(C#N)c1N,18µM,·,·,·
Cc1ccc(-c2csc(NC(=O)c3ccccc3Cl)c2C(=O)O)cc1,–,–,–,–
CNc1oc(Cc2ccccc2)nc1S(=O)(=O)c1ccccc1,·,–,2.7µM,–
COc1cc(COc2ccc(C(C)=O)cc2)c(OC)cc1Br,–,·,·,·
CC(C)CN(CC(C)C)C(=O)COC(=O)c1c[nH]c2ccccc12,–,·,·,·

# Compound activity from PubChem BioAssay.
